A number with no mark means an inactive call. Records with an inconclusive call do not appear. Entries that show only a call come without a potency. The source made the active and inactive calls. Unless noted, calls follow the shape of the dose curve; as a rule, active = well fitted curve in the direction sought with a large enough effect in the repeat runs; inconclusive = weak or mixed curves; inactive = no such curve, though single readings can be large; an effect the other way counts as inactive or inconclusive.
Columns and labels:
[1] = qHTS assay to identify small molecule antagonists of the glucocorticoid receptor (GR) signaling pathway - cell viability counter screen (AID 720693); also: nearly all actives have a fitted effect of over 55% in size
[2] = qHTS assay for identifying genotoxic compounds that show differential cytotoxicity against isogenic chicken DT40 cell lines with known DNA damage response pathways - wild type cell line (AID 743012); also: nearly all actives have a fitted effect of over 60% in size; also: potency is read from the fitted curve at half-maximal effect
In short: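 Using parental DT40 (300 cells/well), compounds delivered in DMSO incubate 40 h at 37 C/5% CO2. CellTiter-Glo reagent then stands 30 min at room temperature, and luminescence gives cell viability.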

[3] = qHTS assay for identifying genotoxic compounds that show differential cytotoxicity against isogenic chicken DT40 cell lines with known DNA damage response pathways - Rad54/Ku70 mutant cell line (AID 743015); also: nearly all actives have a fitted effect of over 60% in size; also: potency is read from the fitted curve at half-maximal effect
[4] = qHTS assay to identify small molecule antagonists of the androgen receptor (AR) signaling pathway - cell viability counter screen (AID 743033; also: nearly all actives have a fitted effect of over 45% in size)
[5] = qHTS assay to identify small molecule antagonists of the androgen receptor (AR) signaling pathway using the MDA cell line - cell viability counter screen (AID 743041; also: nearly all actives have a fitted effect of over 45% in size)
In short: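 MDA-kb2 AR-luc human breast carcinoma cells (MMTV-luciferase, AR/GR responsive) were treated with compounds plus R1881 agonist for 16 h at 37 °C. Viability was read as CellTiter-Fluor fluorescence in the same wells as the reporter assay.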

[6] = qHTS assay to identify small molecule antagonists of the thyroid receptor (TR) signaling pathway - cell viability counter screen (AID 743064); also: nearly all actives have a fitted effect of over 50% in size
In short: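 Fluorescence from CellTiter-Fluor, added after 23.5 h exposure at 37 °C, reported viability of GH3.TRE-Luc cells co-treated with compound and 1 nM T3. Measured in the same wells as the luciferase TR readout.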

[7] = qHTS assay to identify small molecule antagonists of the thyroid receptor (TR) signaling pathway (AID 743065); also: series mostly up to about 70 µM; nearly all actives have a fitted effect of over 55% in size
In short: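 GH3.TRE-Luc rat pituitary cells carrying two TR response elements driving luciferase were plated for 4 h, given compound plus 1 nM T3 (final), and incubated 23.5 h at 37 C. ONE-Glo luminescence measured reporter inhibition; CellTiter-Fluor fluorescence tracked cytotoxicity.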

[8] = tested on: thyroid hormone receptor (rat, GH3 cells); experiment: qHTS assay to identify small molecule agonists of the thyroid receptor (TR) signaling pathway (AID 743066; calls by dose curve)
[9] = qHTS assay to identify small molecule antagonists of the estrogen receptor alpha (ER-alpha) signaling pathway using the BG1 cell line - cell viability counter screen (AID 743081);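 also: compound given together with 17beta-estradiol as the ER stimulus; series mostly up to about 70 µM; nearly all actives have a fitted effect of over 45% in size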
Aromatase (Homo sapiens) = Aromatase (Homo sapiens) (UniProt P11511); experiment: qHTS assay to identify aromatase inhibitors (AID 743083); also: series mostly up to about 70 µM; nearly all actives have a fitted effect of over 55% in size
Aromatase (Homo sapiens), sequence (P11511 whole entry, looked up): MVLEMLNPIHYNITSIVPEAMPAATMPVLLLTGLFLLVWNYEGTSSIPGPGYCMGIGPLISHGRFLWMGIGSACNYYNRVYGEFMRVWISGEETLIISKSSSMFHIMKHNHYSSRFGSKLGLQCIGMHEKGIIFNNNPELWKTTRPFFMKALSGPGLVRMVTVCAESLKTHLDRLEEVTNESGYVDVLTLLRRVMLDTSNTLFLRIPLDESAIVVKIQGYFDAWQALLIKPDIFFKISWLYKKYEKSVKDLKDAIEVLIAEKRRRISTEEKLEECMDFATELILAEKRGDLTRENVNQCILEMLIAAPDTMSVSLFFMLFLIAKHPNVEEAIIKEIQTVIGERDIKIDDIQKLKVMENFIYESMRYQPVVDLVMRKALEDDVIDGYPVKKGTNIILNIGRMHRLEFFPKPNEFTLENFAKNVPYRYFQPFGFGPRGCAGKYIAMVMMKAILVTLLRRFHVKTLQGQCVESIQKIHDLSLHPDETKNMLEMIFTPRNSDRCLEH

[10] = qHTS assay for identifying genotoxic compounds that show differential cytotoxicity against isogenic chicken DT40 cell lines with known DNA damage response pathways - Rev3 mutant cell line (AID 743014); also: nearly all actives have a fitted effect of over 55% in size; also: potency is read from the fitted curve at half-maximal effect
[11] = qHTS assay to identify small molecule antagonists of the estrogen receptor alpha (ER-alpha) signaling pathway - cell viability counter screen (AID 743074; calls by dose curve; also: nearly all actives have a fitted effect of over 45% in size)
[12] = biological target: Estrogen receptor (Homo sapiens) (UniProt P03372); experiment: qHTS assay to identify small molecule antagonists of the estrogen receptor alpha (ER-alpha) signaling pathway (AID 743069; active = well fitted curve in the direction sought with a large enough effect in the signal ratio in the repeat runs, not every such curve was filed as active; the % refers to the signal ratio)
Estrogen receptor (Homo sapiens), sequence (P03372 whole entry, looked up): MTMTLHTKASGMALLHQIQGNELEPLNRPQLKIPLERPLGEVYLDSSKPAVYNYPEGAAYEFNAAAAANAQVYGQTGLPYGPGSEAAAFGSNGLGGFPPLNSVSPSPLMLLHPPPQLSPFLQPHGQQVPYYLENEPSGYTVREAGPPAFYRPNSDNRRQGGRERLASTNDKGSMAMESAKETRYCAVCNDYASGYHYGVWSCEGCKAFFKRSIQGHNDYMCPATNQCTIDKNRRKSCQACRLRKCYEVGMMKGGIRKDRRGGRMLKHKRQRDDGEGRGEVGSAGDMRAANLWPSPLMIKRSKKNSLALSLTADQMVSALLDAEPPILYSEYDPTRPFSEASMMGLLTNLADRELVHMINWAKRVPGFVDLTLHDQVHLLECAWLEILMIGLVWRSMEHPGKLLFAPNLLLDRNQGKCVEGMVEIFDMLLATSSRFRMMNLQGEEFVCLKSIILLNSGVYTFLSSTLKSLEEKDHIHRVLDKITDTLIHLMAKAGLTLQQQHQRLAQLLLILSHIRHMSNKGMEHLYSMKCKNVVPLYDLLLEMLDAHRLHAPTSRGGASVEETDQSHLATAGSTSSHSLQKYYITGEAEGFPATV
In short: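 HEK293 cells stably carrying an ER-alpha-UAS-bla beta-lactamase reporter were pre-cultured overnight in 2% charcoal-stripped FBS medium. Test compounds in DMSO were added together with 17beta-estradiol for 18 hr at 37C. Read-out was fluorescence after 2 hr with LiveBLAzer B/G FRET substrate at room temperature.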

[13] = biological target: Estrogen receptor (Homo sapiens) (UniProt P03372); experiment: qHTS assay to identify small molecule agonists of the estrogen receptor alpha (ER-alpha) signaling pathway (AID 743075; calls by dose curve)
[14] = qHTS assay to identify small molecule antagonists of the estrogen receptor alpha (ER-alpha) signaling pathway using the BG1 cell line (AID 743080; calls by dose curve;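 also: BG1 cells stimulated with 17beta-estradiol alongside compound; series mostly up to about 70 µM; nearly all actives have a fitted effect of over 25% in size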)
In short: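 Readout is ONE-Glo luminescence, taken 30 min at room temperature after reagent addition, preceded by a CellTiter-Fluor viability read; BG1-Luc-4E2 cells had received compound and 17beta-estradiol for 21.5 h at 37 C.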

[15] = biological target: Androgen receptor (Homo sapiens) (UniProt P10275); experiment: qHTS assay to identify small molecule antagonists of the androgen receptor (AR) signaling pathway (AID 743035; active = well fitted inhibition curve with a large enough effect in the signal ratio in the repeat runs, not every such curve was filed as active; the % refers to the signal ratio)
Androgen receptor (Homo sapiens), sequence (P10275 whole entry, looked up): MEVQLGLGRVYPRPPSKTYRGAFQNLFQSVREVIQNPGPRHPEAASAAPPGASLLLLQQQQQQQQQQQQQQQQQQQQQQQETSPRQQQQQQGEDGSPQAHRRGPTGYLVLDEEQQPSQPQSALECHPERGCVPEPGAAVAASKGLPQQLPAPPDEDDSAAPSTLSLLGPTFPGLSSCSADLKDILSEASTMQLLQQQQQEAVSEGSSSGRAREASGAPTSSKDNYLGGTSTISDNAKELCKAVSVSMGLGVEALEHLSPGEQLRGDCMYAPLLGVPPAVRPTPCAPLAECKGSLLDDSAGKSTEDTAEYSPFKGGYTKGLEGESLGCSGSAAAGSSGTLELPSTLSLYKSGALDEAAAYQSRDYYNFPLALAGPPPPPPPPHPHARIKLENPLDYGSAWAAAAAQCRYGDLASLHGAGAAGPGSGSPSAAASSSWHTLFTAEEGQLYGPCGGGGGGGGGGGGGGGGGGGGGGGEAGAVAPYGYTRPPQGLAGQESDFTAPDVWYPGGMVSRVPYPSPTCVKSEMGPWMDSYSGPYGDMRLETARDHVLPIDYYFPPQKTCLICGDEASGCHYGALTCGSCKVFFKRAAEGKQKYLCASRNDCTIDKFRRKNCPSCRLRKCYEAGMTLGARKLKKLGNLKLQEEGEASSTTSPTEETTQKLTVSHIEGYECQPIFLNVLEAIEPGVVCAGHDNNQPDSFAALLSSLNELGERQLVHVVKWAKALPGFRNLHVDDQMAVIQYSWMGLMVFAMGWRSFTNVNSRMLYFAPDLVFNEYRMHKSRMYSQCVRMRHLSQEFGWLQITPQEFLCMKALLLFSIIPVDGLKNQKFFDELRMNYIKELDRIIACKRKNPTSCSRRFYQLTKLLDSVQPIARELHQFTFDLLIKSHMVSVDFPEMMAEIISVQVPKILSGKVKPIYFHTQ
In short: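 Using qHTS, AR-UAS-bla GripTite HEK293 cells received compound, then R1881, and were cultured 16 h at 37C/5% CO2 before a 2 h room-temperature LiveBLAzer B/G FRET substrate step and fluorescence measurement.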

[16] = biological target: Androgen receptor (Homo sapiens) (UniProt P10275); experiment: qHTS assay to identify small molecule agonists of the androgen receptor (AR) signaling pathway using the MDA cell line (AID 743040; also: nearly all actives have a fitted effect of over 20% in size)
In short: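 MDA-kb2 breast carcinoma cells stably carrying an MMTV-driven luciferase reporter (AR- and GR-responsive) were seeded and held 5 h at 37C, 0% CO2, then exposed to compounds in DMSO for 16 h. Luminescence was read 30 min after ONE-Glo addition.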

[17] = biological target: Androgen receptor (Homo sapiens) (UniProt P10275); experiment: qHTS assay to identify small molecule antagonists of the androgen receptor (AR) signaling pathway using the MDA cell line (AID 743042; also: nearly all actives have a fitted effect of over 55% in size)
In short: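 MDA-kb2 cells (human breast carcinoma, stably carrying an MMTV-luciferase reporter responsive to AR and GR) were plated at 3,000 cells/well and preincubated 5 hr at 37C, then given compound plus R1881 agonist for 16 h. ONE-Glo luminescence was read.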

[18] = biological target: Estrogen receptor (Homo sapiens) (UniProt P03372); experiment: qHTS assay to identify small molecule agonists of the estrogen receptor alpha (ER-alpha) signaling pathway using the BG1 cell line (AID 743079); also: nearly all actives have a fitted effect of over 20% in size

CCC(C)S (stereo not drawn)
viability change, negative = cytotoxic [1]: -1.32% [at 3.15 µM]
activity change, negative = cytotoxicity [2]: 25.1% [at 3.82 µM]
activity change, negative = cytotoxicity [3]: 19.5% [at 3.83 µM]
activity change, negative = cytotoxicity [4]: 6.76% [at 3.15 µM]
viability change, negative = cytotoxic [5]: 8.95% [at 3.79 µM]
activity change, negative = cytotoxic [6]: 23.6% [at 3.79 µM]
activity, negative = inhibition [7]: 10.9% [at 3.79 µM]
activation [8]: 1.37% [at 3.63 µM]
activity change, negative = cytotoxicity [9]: 11% [at 3.79 µM]
activity, negative = inhibition (Aromatase (Homo sapiens)): 7.68% [at 3.79 µM]

CC[N+](C)(C)c1cccc(O)c1
outcome [1]: inactive
Potency [2]: inactive
Potency [10]: inactive
Potency [3]: inactive
Potency [4]: inactive
Potency [5]: inactive
outcome [11]: inactive
Potency [9]: inactive
Potency (Aromatase (Homo sapiens)): inactive

CN(C(=O)c1c(O)c2ccccc2n(C)c1=O)c1ccccc1
outcome [1]: inactive
Potency [2]: inactive
Potency [10]: inactive
Potency [3]: inactive
Potency [5]: inactive
Potency [6]: inactive
Potency [7]: inactive
outcome [8]: inactive
outcome [11]: inactive
Potency [9]: inactive
Potency (Aromatase (Homo sapiens)): inactive

Cc1ccc(=O)n(-c2ccccc2)c1
outcome [1]: inactive
Potency [2]: inactive
Potency [3]: inactive
Potency [4]: inactive
Potency [5]: inactive
Potency [6]: inactive
outcome [12]: inactive
outcome [11]: inactive
Potency [13]: inactive
outcome [14]: inactive
Potency [9]: inactive
Potency (Aromatase (Homo sapiens)): inactive

O=C(O)COc1nn(Cc2ccccc2)c2ccccc12
outcome [1]: inactive
Potency [2]: inactive
Potency [3]: inactive
Potency [4]: inactive
outcome [15]: inactive
Potency [16]: inactive
Potency [5]: inactive
Potency [17]: inactive
Potency [6]: inactive
Potency [7]: inactive
outcome [8]: inactive
outcome [12]: inactive
outcome [11]: inactive
Potency [13]: inactive
Potency [18]: inactive
Potency [9]: inactive
Potency (Aromatase (Homo sapiens)): inactive

c1cnc(N2CCN(Cc3ccc4c(c3)OCO4)CC2)nc1
outcome [1]: inactive
Potency [2]: inactive
Potency [3]: inactive
Potency [4]: inactive
Potency [5]: inactive
Potency [6]: inactive
Potency [7]: inactive
outcome [8]: inactive
outcome [12]: inactive
outcome [11]: inactive
Potency [13]: inactive
Potency [18]: inactive
outcome [14]: inactive
Potency [9]: inactive
Potency (Aromatase (Homo sapiens)): inactive

c1ccc(CC2=NCCN2)cc1
outcome [1]: inactive
Potency [2]: inactive
Potency [10]: inactive
Potency [3]: inactive
Potency [5]: inactive
Potency [7]: inactive
outcome [8]: inactive
outcome [12]: inactive
outcome [11]: inactive
Potency [13]: inactive
Potency [18]: inactive
outcome [14]: inactive
Potency [9]: inactive
Potency (Aromatase (Homo sapiens)): inactive

CCOC(=O)c1ccc(C)cc1
outcome [1]: inactive
Potency [2]: inactive
Potency [3]: inactive
Potency [4]: inactive
Potency [5]: inactive
Potency [6]: inactive
Potency [7]: inactive
outcome [8]: inactive
outcome [12]: inactive
Potency [13]: inactive
Potency [18]: inactive
outcome [14]: inactive
Potency [9]: inactive
Potency (Aromatase (Homo sapiens)): inactive

CCN(CC)CCOCCOC(=O)C1(c2ccccc2)CCCC1
outcome [1]: inactive
Potency [2]: 5.96 µM (active)
Potency [10]: 2.11 µM (active)
Potency [3]: 5.96 µM (active)
Potency [4]: inactive
Potency [5]: inactive
Potency [13]: inactive
Potency [18]: inactive
Potency [9]: inactive
Potency (Aromatase (Homo sapiens)): inactive

CN1CC(=O)NC1=N
outcome [1]: inactive
Potency [2]: inactive
Potency [3]: inactive
Potency [4]: inactive
outcome [15]: inactive
Potency [16]: inactive
Potency [5]: inactive
Potency [17]: inactive
Potency [6]: inactive
Potency [7]: inactive
outcome [8]: inactive
outcome [11]: inactive
Potency [9]: inactive
Potency (Aromatase (Homo sapiens)): inactive

Nc1nc2c(ncn2COC(CO)CO)c(=O)[nH]1
outcome [1]: inactive
Potency [2]: 2.85 µM (active)
Potency [3]: 8.04 µM (active)
Potency [5]: inactive
Potency [6]: inactive
Potency [7]: inactive
outcome [8]: inactive
outcome [12]: inactive
outcome [11]: inactive
Potency [13]: inactive
Potency [18]: inactive
Potency (Aromatase (Homo sapiens)): inactive

C[N+](C)(C)CCCCCC[N+](C)(C)C
outcome [1]: inactive
Potency [10]: inactive
Potency [3]: inactive
Potency [4]: inactive
Potency [5]: inactive
Potency [6]: inactive
Potency [7]: inactive
outcome [8]: inactive
outcome [11]: inactive
Potency (Aromatase (Homo sapiens)): inactive

Reference: PubChem BioAssay (Tox21)
